Screening results: PubChem, several laboratories
Only some compounds are listed: those with a hit (about 1.6% of all), similar ones and a draw of the others.
BJeLR viability – MLPCN primary cell-based screen for lethality selective to Ras in HRASV12 cells. BJeLR (HRASV12) viability, CellTiter-Glo ATP luminescence, 48 h. inhibition, % (concentration not given with the values). actives 0.17% (n = 300,000). AID 1554, 2009; in the data active means inhibition above about 50%
RecA splice inh – Mtb RecA intein splicing inhibitors, primary screen, biochemical, fluorescence, HTS | actives 0.75% (n = 290,000) | inhibition, % (concentration not given with the values) | cell-free RecA intein splicing | Protein RecA (Mycobacterium tuberculosis (strain ATCC 25618 / H37Rv)), P9WHJ3 | AID 2221, 2009; in the data active means inhibition above about 30%;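 further: 0% = vehicle wells and 100% = reference inhibitor control wells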
Target sequence (P9WHJ3 whole entry, looked up, canonical isoform): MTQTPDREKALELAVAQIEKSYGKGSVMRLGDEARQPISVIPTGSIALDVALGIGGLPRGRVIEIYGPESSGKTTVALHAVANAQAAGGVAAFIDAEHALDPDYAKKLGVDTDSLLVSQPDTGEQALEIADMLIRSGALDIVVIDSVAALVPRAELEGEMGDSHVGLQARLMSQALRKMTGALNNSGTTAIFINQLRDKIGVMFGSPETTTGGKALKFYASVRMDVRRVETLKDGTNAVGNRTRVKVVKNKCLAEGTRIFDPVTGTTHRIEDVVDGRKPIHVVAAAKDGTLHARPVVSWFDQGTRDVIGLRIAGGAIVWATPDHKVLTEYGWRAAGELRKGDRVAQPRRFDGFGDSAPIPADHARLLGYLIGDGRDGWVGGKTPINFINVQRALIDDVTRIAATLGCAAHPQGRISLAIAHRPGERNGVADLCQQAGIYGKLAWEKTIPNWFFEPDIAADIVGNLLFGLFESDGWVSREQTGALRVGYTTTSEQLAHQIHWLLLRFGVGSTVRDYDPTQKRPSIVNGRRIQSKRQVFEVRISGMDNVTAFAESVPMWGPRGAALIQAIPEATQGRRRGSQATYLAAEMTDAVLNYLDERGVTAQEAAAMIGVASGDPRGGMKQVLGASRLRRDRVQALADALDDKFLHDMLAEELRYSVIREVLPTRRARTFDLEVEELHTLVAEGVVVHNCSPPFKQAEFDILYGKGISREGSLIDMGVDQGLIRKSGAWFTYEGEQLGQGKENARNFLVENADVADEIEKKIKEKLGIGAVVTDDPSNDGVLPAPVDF
Sa ugtP lethal – growth inhibition of ugtP-null S. aureus, primary screen, RN4220 ugtP deletion, OD600; 16 h; growth inhibition, % (test concentration not listed); actives 0.54% (n = 330,000); AID 1259309, 2017; in the data active means growth inhibition above about 68%;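 further: plate controls were untreated wells for no effect and antibiotic for full effect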
CCHF vOTU inh-1 – CCHFV vOTU protease inhibitors, primary screen, biochemical, Pep-AMC substrate, fluorescence | AID 651958, 2012 | actives 0.55% (n = 370,000) | inhibition, % at 11.5 µM | Crimean-Congo hemorrhagic fever virus L polyprotein viral ovarian tumor (vOTU) protease …; further: 0% = vehicle wells with enzyme and 100% = no enzyme wells
Sa RN4220 lethal – growth inhibition of S. aureus RN4220, primary screen, OD600; inhibition, % (no concentration beside the values); actives 0.33% (n = 330,000); 16 h; in the data active means inhibition above about 85%;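 further: plate controls were untreated cells for no effect and reference antibiotic for full effect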
Mtb hypoxia rep – PubChem AID 1159583; M. tuberculosis hypoxia-regulated fluorescent reporter, fluorescence; fluorescence inhibition, % (no concentration beside the values); actives 0.1% (n = 300,000); in the data active means fluorescence inhibition mostly above about 23%, no sharp cut-off; inactive means mostly below about 17%
CCHF vOTU inh-2 – CCHFV vOTU protease inhibitors, confirmation, biochemical, Pep-AMC substrate, fluorescence | Recombinant CCHFV vOTU | inhibition, % at 11.5 µM | actives 17% (n = 1,900) | AID 686976, 2013 | shares compounds with CCHF vOTU inh-1
The depositor's hits bear a star; . = no result given. Unless noted, no stated cut-off is given here; in the data, active means inhibition above about 30%; inactive means the rest.

SMILES	BJeLR viability	RecA splice inh	Sa ugtP lethal	CCHF vOTU inh-1	Sa RN4220 lethal	Mtb hypoxia rep	CCHF vOTU inh-2
CCOC(=O)C1=C(CNC(C)(C)CC(C)(C)C)NC(=O)NC1c1cccc([N+](=O)[O-])c1 (configuration not stated)	14	3	5	31*	5	7	13
COC(=O)N/N=C/c1ccc(OC(=O)/C=C/c2ccco2)cc1	-11	-1	.	0	.	.	.
CCOc1ccc(N=Nc2c(=O)[nH]n3c(=O)cc(C)[nH]c23)cc1	18	4	14	36*	23	21	10
C=CCOc1c(Cl)cc(CNc2ccc(N(C)C)cc2)cc1OC	-6	.	9	69*	1	4	-6
CCN1CC2C3C(=O)N(Cc4ccccc4)C(=O)C3[C@](CC)(C1=O)N2C(=O)c1ccccc1 (some centres not stated)	.	.	-1	.	5	18	.
Cc1ccc(S(=O)(=O)N2C(c3cccc(Cl)c3)CC=C(C(=O)O)C2c2ccc(Cl)cc2)cc1 (configuration not stated)	.	.	48	.	24	12	.
CC1(C(=O)NCc2cccc(C(F)(F)F)c2)CCN1Cc1ccc(-c2ccccc2)o1 (configuration not stated)	.	.	.	34*	.	.	18
COCCN1C(=O)NC(CCc2ccccc2)C(C(=O)OC)C1C (configuration not stated)	.	.	-2	.	3	-7	.
CC1=C(N2CC2)C(=O)C(CO)=C(N2CC2)C1=O	.	.	.	35*	.	.	5
COc1cc(/C=N/NC(=O)CC2(C)OCCCO2)ccc1OCc1ccc(Cl)cc1Cl	8	2	.	3	.	.	.
CCCn1c(O)c(N=NC(=O)CNC(=O)Cc2ccc(OC)cc2)c2ccccc21	-6	0	8	32*	3	12	-4
Cc1cc(OCC(=O)OCC(=O)N(C)c2c(N)n(Cc3ccccc3)c(=O)[nH]c2=O)ccc1Cl	2	-1	-8	-4	0	3	.
CC1C/C(=C\c2ccccc2[N+](=O)[O-])c2nc3ccccc3c(C(=O)O)c2C1 (configuration not stated)	-4	5	15	32*	4	6	-10
O=c1nc(C=Cc2cccn2-c2ccc([N+](=O)[O-])cc2)cc(C(F)(F)F)[nH]1	.	.	-2	.	8	11	.
COc1ccccc1NC(=O)c1ccc(Cl)c(S(=O)(=O)NCc2ccco2)c1	.	.	0	33*	1	10	-28
CC(=NNC(=S)Nc1cccc(Cl)c1)c1ccccn1	.	.	.	30*	.	.	16
C[n+]1cccc2cccc([O-])c21	.	.	5	58*	5	5	96*
CCOC(=O)C1C2COc3cc(OC)ccc3C2N2C(=O)N(c3ccc(C)cc3)C(=O)[C@]12C (some centres not stated)	.	.	2	.	4	11	.
Cc1ccc(OCc2cc(C(=O)N3CCC(C(O)C(C)C)CC3)no2)cc1C (configuration not stated)	-2	2	-3	33*	4	5	-9
CC(C)NC(=O)Nc1cccc2c1OC(CN(C)C(=O)NC1CCCCC1)C(C)CN(C(C)CO)C2=O (configuration not stated)	.	.	2	.	7	-3	.
CC(C)C[C@@]12C(=O)N(c3cccc(F)c3)C(=O)N1C(c1ccc(Br)cc1)C1C(=O)N(C(C)(C)C)C(=O)C12 (some centres not stated)	.	.	0	.	1	-11	.
CN(C)c1cccc2c(S(=O)(=O)Nc3ccccn3)cccc12	-3	3	-1	38*	2	.	-5
Cc1ccccc1OCC(=O)N1N=C(C(F)(F)F)CC1(O)C(C)(C)C (configuration not stated)	1	.	-14	33*	11	-79	10
Nc1c(C(=O)NCCCc2ccccc2)c2nc3ccccc3nc2n1Cc1cccs1	-6	32*	12	109*	-4	-6	-6
CC(NC(=O)c1[nH]cnc1C(=O)Nc1ccon1)c1ccccc1 (configuration not stated)	.	.	0	.	6	-5	.
SMILES	BJeLR viability	RecA splice inh	Sa ugtP lethal	CCHF vOTU inh-1	Sa RN4220 lethal	Mtb hypoxia rep	CCHF vOTU inh-2
Cc1cc(=O)[nH]c(NN=Cc2cc(C)n(CC(F)(F)F)c2C)n1	.	.	-2	.	2	6	.
Cc1ccc(C2=CC(=O)CC(c3ccc4c(c3)OCO4)C2)cc1 (configuration not stated)	.	.	7	.	1	6	.
S=C(Nc1ccc2nsnc2c1)N1CCCCCC1	-5	55*	2	36*	-1	-1	97*
CCc1ccc(-c2csc(NC(=O)C3CC(=O)N(c4ccc5c(c4)OCCO5)C3)n2)cc1 (configuration not stated)	-11	3	4	30*	-10	-6	-22
CC(C)CS(=O)(=O)C1=NN2C(=N)/C(=C\c3ccc(OC(=O)c4ccco4)cc3)C(=O)N=C2S1	4	40*	.	37*	.	.	5
Cc1cccc(NC(=O)CCC(=O)NN=Cc2cccnc2)c1	.	.	4	.	2	2	.
C#CCOCCOCCOCCNc1nc(N2CCN(C(=O)C(CCCCN)n3cc(C(N)CC(C)C)nn3)CC2)nc(N2CCN(C(=O)C(Cc3ccc(O)cc3)n3cc(C(N)CC(C)C)nn3)CC2)n1 (configuration not stated)	.	.	-1	.	9	20	.
CS(=O)(=O)n1nc(-c2ccc(Cl)cc2)nc1N	5	6	5	-12	5	16	.
COc1ccc(C2NC(=O)NC(C)=C2C(=O)OC2CCCCC2)cc1 (configuration not stated)	.	.	.	42*	.	.	-4
O=C(CCNS(=O)(=O)c1ccc(OC(F)(F)F)cc1)NCCc1c[nH]c2ccccc12	.	.	-11	30*	4	-8	-24
CC1CN(C(C)CO)C(=O)c2cccc(NC(=O)Nc3ccc(C(F)(F)F)cc3)c2OC1CN(C)S(=O)(=O)c1ccc(Cl)cc1 (configuration not stated)	.	.	-22	.	8	4	.
COC(=O)[C@]12C[C@H](CC(=O)NCCC(C)C)C(=O)N(Cc3ccc(Cl)cc3Cl)C1=C[C@H](C(C)(C)C)O[C@@H]2C	.	.	.	31*	.	.	6
CCN(CC(=O)Nc1ccccc1OC)C(=O)c1ccc2[nH]c3c(c2c1)CC(C)CC3 (configuration not stated)	.	.	-17	14	-6	1	.
